Assay results taken from article PMC11006913.
Positions count from the first letter of the chain named.

Assays:
Experiment in all cases: PBM; 200 nM protein, PBS
Conditions in all cases: dsDNA, one strand shown
SHOX [1] = target: SHOX (Homo sapiens, UniProt O15266 103-189)
VENTX [2] = target: T1, VENTX (Homo sapiens, UniProt O95231 78-163, R121Q)
T1 sequence: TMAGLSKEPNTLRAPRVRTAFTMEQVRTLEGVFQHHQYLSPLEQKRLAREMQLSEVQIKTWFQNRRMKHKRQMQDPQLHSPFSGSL

VENTX [3] = target: T2, VENTX (Homo sapiens, UniProt O95231 78-163)
T2 sequence: T1 sequence with Q44R

ALX4 [4] = target: ALX4 (Homo sapiens, UniProt Q9H161 200-286)
VENTX [5] = target: T3, VENTX (Homo sapiens, UniProt O95231 78-163, Y115F)
T3 sequence: T1 sequence with Y38F, Q44R

ALX4 [6] = target: ALX4 (Homo sapiens, UniProt Q9H161 200-286, Q225E)
SHOX [7] = target: SHOX (Homo sapiens, UniProt O15266 103-189, R173C)
HOXA7 [8] = target: HOXA7 (Homo sapiens, UniProt P31268 116-202)
VAX1 [9] = target: VAX1 (Homo sapiens, UniProt Q5SQQ9 86-172)
VAX1 [10] = target: VAX1 (Homo sapiens, UniProt Q5SQQ9 86-172, T142I)
HOXA7 [11] = target: HOXA7 (Homo sapiens, UniProt P31268 116-202, W177C)
VAX1 [12] = target: VAX1 (Homo sapiens, UniProt Q5SQQ9 86-172, K157R)
HOXA4 [13] = target: HOXA4 (Homo sapiens, UniProt Q00056 201-287, W262R)
HOXA4 [14] = target: HOXA4 (Homo sapiens, UniProt Q00056 201-287, R217L)
HOXA4 [15] = target: HOXA4 (Homo sapiens, UniProt Q00056 201-287)
HOXA4 [16] = target: HOXA4 (Homo sapiens, UniProt Q00056 201-287, W262F)
SIX6 [17] = target: T4, SIX6 (Homo sapiens, UniProt O95475 114-200, L167I)
T4 sequence: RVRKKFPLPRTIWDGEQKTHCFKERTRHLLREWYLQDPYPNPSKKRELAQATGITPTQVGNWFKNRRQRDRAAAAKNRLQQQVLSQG

SIX6 [18] = target: T5, SIX6 (Homo sapiens, UniProt O95475 114-200, L143V)
T5 sequence: T4 sequence with L30V, I54L

SIX6 [19] = target: T6, SIX6 (Homo sapiens, UniProt O95475 114-200, H141N)
T6 sequence: T4 sequence with H28N, I54L

SIX6 [20] = target: T7, SIX6 (Homo sapiens, UniProt O95475 114-200, T165P)
T7 sequence: T4 sequence with T52P, I54L

SIX6 [21] = target: T8, SIX6 (Homo sapiens, UniProt O95475 114-200, L167M)
T8 sequence: T4 sequence with I54M

SIX6 [22] = target: T9, SIX6 (Homo sapiens, UniProt O95475 114-200, L143M)
T9 sequence: T4 sequence with L30M, I54L

SIX6 [23] = target: T10, SIX6 (Homo sapiens, UniProt O95475 114-200, L143I)
T10 sequence: T4 sequence with L30I, I54L

SIX6 [24] = target: T11, SIX6 (Homo sapiens, UniProt O95475 114-200, T165G)
T11 sequence: T4 sequence with T52G, I54L

SIX6 [25] = target: T12, SIX6 (Homo sapiens, UniProt O95475 114-200, T139Q)
T12 sequence: T4 sequence with T26Q, I54L

SIX6 [26] = target: T13, SIX6 (Homo sapiens, UniProt O95475 114-200, T165A)
T13 sequence: T4 sequence with T52A, I54L

SIX6 [27] = target: T14, SIX6 (Homo sapiens, UniProt O95475 114-200, L167V)
T14 sequence: T4 sequence with I54V

SIX6 [28] = target: T15, SIX6 (Homo sapiens, UniProt O95475 114-200)
T15 sequence: T4 sequence with I54L

SIX6 [29] = target: T16, SIX6 (Homo sapiens, UniProt O95475 114-200, T165I)
T16 sequence: T4 sequence with T52I, I54L

Sequence of SHOX (Homo sapiens, UniProt O15266 103-189, R173C) (O15266 103-189 R173C): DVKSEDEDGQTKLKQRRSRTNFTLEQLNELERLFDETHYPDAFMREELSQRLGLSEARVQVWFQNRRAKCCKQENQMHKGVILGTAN
Sequence of SHOX (Homo sapiens, UniProt O15266 103-189) (O15266 103-189): as the sequence (O15266 103-189 R173C) above, with C71R counted along it
Sequence of ALX4 (Homo sapiens, UniProt Q9H161 200-286, Q225E) (Q9H161 200-286 Q225E): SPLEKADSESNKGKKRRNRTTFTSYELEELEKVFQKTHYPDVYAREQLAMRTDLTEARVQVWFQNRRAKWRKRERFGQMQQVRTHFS
Sequence of ALX4 (Homo sapiens, UniProt Q9H161 200-286) (Q9H161 200-286): as the sequence (Q9H161 200-286 Q225E) above, with E26Q counted along it
Sequence of VAX1 (Homo sapiens, UniProt Q5SQQ9 86-172) (Q5SQQ9 86-172): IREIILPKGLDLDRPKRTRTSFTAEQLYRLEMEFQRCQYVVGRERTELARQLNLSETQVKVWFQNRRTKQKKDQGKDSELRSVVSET
Sequence of HOXA4 (Homo sapiens, UniProt Q00056 201-287, W262F) (Q00056 201-287 W262F): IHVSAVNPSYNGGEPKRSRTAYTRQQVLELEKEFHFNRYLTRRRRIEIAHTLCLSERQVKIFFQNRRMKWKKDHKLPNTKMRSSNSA
Sequence of HOXA7 (Homo sapiens, UniProt P31268 116-202) (P31268 116-202): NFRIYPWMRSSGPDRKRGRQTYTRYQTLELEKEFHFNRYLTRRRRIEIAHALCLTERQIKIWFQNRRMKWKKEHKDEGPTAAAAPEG
Sequence of VAX1 (Homo sapiens, UniProt Q5SQQ9 86-172, K157R) (Q5SQQ9 86-172 K157R): as the sequence (Q5SQQ9 86-172) above, with K72R counted along it
Sequence of HOXA4 (Homo sapiens, UniProt Q00056 201-287, W262R) (Q00056 201-287 W262R): as the sequence (Q00056 201-287 W262F) above, with F62R counted along it
Sequence of HOXA4 (Homo sapiens, UniProt Q00056 201-287) (Q00056 201-287): as the sequence (Q00056 201-287 W262F) above, with F62W counted along it
Sequence of HOXA4 (Homo sapiens, UniProt Q00056 201-287, R217L) (Q00056 201-287 R217L): as the sequence (Q00056 201-287 W262F) above, with R17L, F62W counted along it
Sequence of VAX1 (Homo sapiens, UniProt Q5SQQ9 86-172, T142I) (Q5SQQ9 86-172 T142I): as the sequence (Q5SQQ9 86-172) above, with T57I counted along it
Sequence of HOXA7 (Homo sapiens, UniProt P31268 116-202, W177C) (P31268 116-202 W177C): as the sequence (P31268 116-202) above, with W62C counted along it

GCGCCCCC
binding signal (SHOX [1]): 7.04 upbm affinity estimate (log intensity, higher = more binding, comparable within an allelic series) | binding signal (VENTX [2]): 8.12 upbm affinity estimate (log intensity, higher = more binding, comparable within an allelic series) | binding signal (VENTX [3]): 8.12 upbm affinity estimate (log intensity, higher = more binding, comparable within an allelic series) | binding signal (ALX4 [4]): 8.12 upbm affinity estimate (log intensity, higher = more binding, comparable within an allelic series) | binding signal (VENTX [5]): 8.06 upbm affinity estimate (log intensity, higher = more binding, comparable within an allelic series) | binding signal (ALX4 [6]): 8.14 upbm affinity estimate (log intensity, higher = more binding, comparable within an allelic series) | binding signal (SHOX [7]): 7.07 upbm affinity estimate (log intensity, higher = more binding, comparable within an allelic series)

CCGGTCTC
binding signal (SHOX [1]): 7.18 upbm affinity estimate (log intensity, higher = more binding, comparable within an allelic series) | binding signal (VENTX [2]): 8.15 upbm affinity estimate (log intensity, higher = more binding, comparable within an allelic series) | binding signal (VENTX [3]): 8.23 upbm affinity estimate (log intensity, higher = more binding, comparable within an allelic series) | binding signal (HOXA7 [8]): 8.45 upbm affinity estimate (log intensity, higher = more binding, comparable within an allelic series) | binding signal (ALX4 [4]): 8.33 upbm affinity estimate (log intensity, higher = more binding, comparable within an allelic series) | binding signal (VENTX [5]): 8.1 upbm affinity estimate (log intensity, higher = more binding, comparable within an allelic series) | binding signal (ALX4 [6]): 8.34 upbm affinity estimate (log intensity, higher = more binding, comparable within an allelic series) | binding signal (SHOX [7]): 7.23 upbm affinity estimate (log intensity, higher = more binding, comparable within an allelic series) | binding signal (VAX1 [9]): 7.31 upbm affinity estimate (log intensity, higher = more binding, comparable within an allelic series) | binding signal (VAX1 [10]): 7.3 upbm affinity estimate (log intensity, higher = more binding, comparable within an allelic series) | binding signal (HOXA7 [11]): 8.44 upbm affinity estimate (log intensity, higher = more binding, comparable within an allelic series) | binding signal (VAX1 [12]): 7.04 upbm affinity estimate (log intensity, higher = more binding, comparable within an allelic series)

CCCCGGGA
binding signal (SHOX [1]): 7.25 upbm affinity estimate (log intensity, higher = more binding, comparable within an allelic series) | binding signal (HOXA4 [13]): 9.71 upbm affinity estimate (log intensity, higher = more binding, comparable within an allelic series) | binding signal (HOXA4 [14]): 9.86 upbm affinity estimate (log intensity, higher = more binding, comparable within an allelic series) | binding signal (SHOX [7]): 7.27 upbm affinity estimate (log intensity, higher = more binding, comparable within an allelic series) | binding signal (HOXA4 [15]): 9.8 upbm affinity estimate (log intensity, higher = more binding, comparable within an allelic series) | binding signal (HOXA4 [16]): 9.99 upbm affinity estimate (log intensity, higher = more binding, comparable within an allelic series)

CCGGCCAC
binding signal (SHOX [1]): 7.3 upbm affinity estimate (log intensity, higher = more binding, comparable within an allelic series) | binding signal (SIX6 [17]): 8.84 upbm affinity estimate (log intensity, higher = more binding, comparable within an allelic series) | binding signal (SIX6 [18]): 8.77 upbm affinity estimate (log intensity, higher = more binding, comparable within an allelic series) | binding signal (SIX6 [19]): 8.85 upbm affinity estimate (log intensity, higher = more binding, comparable within an allelic series) | binding signal (SIX6 [20]): 8.87 upbm affinity estimate (log intensity, higher = more binding, comparable within an allelic series) | binding signal (SIX6 [21]): 8.86 upbm affinity estimate (log intensity, higher = more binding, comparable within an allelic series) | binding signal (SIX6 [22]): 8.73 upbm affinity estimate (log intensity, higher = more binding, comparable within an allelic series) | binding signal (SIX6 [23]): 8.81 upbm affinity estimate (log intensity, higher = more binding, comparable within an allelic series) | binding signal (SIX6 [24]): 8.89 upbm affinity estimate (log intensity, higher = more binding, comparable within an allelic series) | binding signal (SIX6 [25]): 8.81 upbm affinity estimate (log intensity, higher = more binding, comparable within an allelic series) | binding signal (SIX6 [26]): 8.81 upbm affinity estimate (log intensity, higher = more binding, comparable within an allelic series) | binding signal (SHOX [7]): 7.14 upbm affinity estimate (log intensity, higher = more binding, comparable within an allelic series) | binding signal (SIX6 [27]): 8.82 upbm affinity estimate (log intensity, higher = more binding, comparable within an allelic series) | binding signal (SIX6 [28]): 8.74 upbm affinity estimate (log intensity, higher = more binding, comparable within an allelic series) | binding signal (SIX6 [29]): 8.83 upbm affinity estimate (log intensity, higher = more binding, comparable within an allelic series)
